Among the data in PubChem BioAssay (NCATS) are Potency, IC50 (viability decrease) and outcome values, retold here.

Records with an inconclusive call do not appear. A call without a number means that no potency is given here. Calls of active or inactive are those of the source. The call rests on the fitted dose curve; in most records, active means well fitted curve in the direction sought with a large enough effect; inconclusive means small, poorly fitted or top-dose-only effect, or another doubt; inactive means no such curve, though single readings can be large; an effect the other way counts as inactive or inconclusive.

Assay [1] is described as follows: qHTS Screen of the MIPE 4.0 Collection Against Ewings Sarcoma (TC71) (AID 1259253). Further: nearly all actives have a fitted effect of over 40% in size. Further: potency means the concentration at half of the fitted maximal effect. The note with it: TC71 Ewing sarcoma viability, CellTiter-Glo, 48 h; series mostly up to 45.8 µM. In short, it runs like this: (§1)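 Dose series incubated 48 h with cells in RPMI plus 5% FBS, glutamine and penicillin/streptomycin; cell viability then quantified via CellTiter-Glo.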
For orientation: qHTS replaces the single test concentration by a dilution series.

Assay [2] is described as follows: qHTS Screen of the MIPE 4.0 Collection Against Ewings Sarcoma (TC32) (AID 1259256). Further: nearly all actives have a fitted effect of over 45% in size. Further: potency means the concentration at half of the fitted maximal effect. The note with it: TC32 Ewing sarcoma viability, CellTiter-Glo, 48 h; series mostly up to 45.8 µM. In short, it runs like this:
as §1

Assay [3] is described as follows: Identifying Small Molecule Inhibitors of Pancreatic Cancer Stem Cells (SN12C, Adherent) (AID 1259358).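 Further: cell survival measured after 48 h of compound exposure.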 Further: potency means the concentration at half of the fitted maximal effect. The note with it: viability/growth inhibition; series mostly up to 46.1 µM. The method, boiled down:
(§2)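 Endpoint: ATP-based luminescence, 48 h drug exposure. Bortezomib at 9.2 uM final as full-kill control; DMSO vehicle as negative control; activity normalized between vehicle and cell-free wells.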

Assay [4] can be described thus: Identifying Small Molecule Inhibitors of Pancreatic Cancer Stem Cells (Panc1, Spheroid) (AID 1259359).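 Further: potency means the concentration at half of the fitted maximal effect; compound exposure lasted 48 h before reading.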 The note with it: Panc1 spheroid cancer stem cell viability. The method, boiled down: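 After a 4 h attachment period, compounds were pinned into wells and cultures held 48 h under standard incubator conditions. Viability was then measured as CellTiter-Glo luminescence following 10 min at room temperature.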

Assay [5] is described as follows: Identifying Small Molecule Inhibitors of Pancreatic Cancer Stem Cells (A278, Adherent) (AID 1259361).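 Further: viability read after 48 h compound exposure; nearly all actives have a fitted effect of over 35% in size.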 The note with it: series mostly up to 46.1 µM. In short, it runs like this:
as §2

The nature of assay [6]: qHTS Screen of the MIPE 4.0 Collection Against Ewings Sarcoma (EW8) (AID 1259255). Further: potency means the concentration at half of the fitted maximal effect; nearly all actives have a fitted effect of over 35% in size. The note with it: EW8 Ewing sarcoma viability, CellTiter-Glo, 48 h; series mostly up to 45.8 µM. The method, boiled down: as §1
Assay [7] is described as follows: qHTS assay to identify small molecule inhibitors of chordoma cells - UCH-2 (AID 1259356). The note with it: UCH-2 chordoma viability, CellTiter-Glo ATP luminescence, 48 h; series mostly up to 46.1 µM.
The nature of assay [8]: qHTS assay to identify small molecule inhibitors of chordoma cells - UCH-1 (AID 1259355). Further: nearly all actives have a fitted effect of over 55% in size. Particulars: UCH-1 chordoma viability, CellTiter-Glo, 48 h, combination, with auranofin plus four topoisomerase inhibitors; series mostly up to 46.1 µM. The method, boiled down: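 Screening used approved and investigational drugs in 15-point titration against 800 seeded cells per well. A fixed combination of auranofin with camptothecin, doxorubicin, rubitecan and topotecan followed compound addition, and growth was scored by CellTiter-Glo after 48hr.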

Assay [9] in a line: Identifying Small Molecule Inhibitors of Pancreatic Cancer Stem Cells (A2780, Spheroid) (AID 1259357). Further: potency means the concentration at half of the fitted maximal effect.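 Further: spheroids pre-formed over 14 days in stem cell medium on hydrogel; compound exposure lasted 48 h before the ATP luminescence read.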 Particulars: Potency: A2780 spheroid viability; series mostly up to 46.1 µM. The method, boiled down:
as §2

Assay [10] can be described thus: Identifying Small Molecule Inhibitors of Pancreatic Cancer Stem Cells (Panc1, Adherent) (AID 1259362). Further: potency means the concentration at half of the fitted maximal effect. The note with it: Potency: viability; series mostly up to 46.1 µM. The method, boiled down:
as §2

On to `CCOC(=O)C1=C(N)Oc2ccc(Br)cc2C1C(C#N)C(=O)OCC` (configuration not stated), for which the Potency in [1] is 23.5 µM (active); in assay [2], 37.2 µM (active). With `COc1cc(N2CCC(N3CCN(C)CC3)CC2)ccc1Nc1ncc(Cl)c(Nc2ccccc2S(=O)(=O)C(C)C)n1`, in assay [1], the Potency result is “inactive”. Besides, the Potency in [3] is 18.7 µM (active); in assay [4], 0.418 µM (active). The IC50 (viability decrease) in assay [5] is 6.62 µM (active).

`CN(C)C1CCN(C(=O)c2ccc(NC(=O)Nc3nc(N4CCOCC4)nc(N4CCOCC4)n3)cc2)CC1`: the Potency in [1] is 0.0743 µM (active); in [3], 0.0074 µM (active). Further, in assay [5], the IC50 (viability decrease) was 0.0148 µM (active). As for `NC(=O)[C@@H](CCC(F)(F)F)N(Cc1ccc(-c2ncon2)cc1F)S(=O)(=O)c1ccc(Cl)cc1`, the figures for the Potency in [1] and in [2] were 18.7 µM (active) and 14.8 µM (active), respectively. For `NS(=O)(=O)c1ccc(NC2=CC(=O)c3ccccc3C2=O)cc1`, the Potency in [6] was 1.87 µM (active). With `CCOC(=O)O[C@]1(C(=O)OCCl)CC[C@@H]2[C@H]3CCC4=CC(=O)C=C[C@]4(C)[C@@H]3[C@@H](O)C[C@@]21C`, in assay [1], the Potency result was “inactive”. In addition, the outcome in assay [7] was inactive.

For the compound `Cc1cnc(C(=O)O)c[n+]1[O-]`, the Potency result in [8] was “inactive”. In [7], the call was inactive. In the case of `CC(C(=O)O)c1ccc(-c2ccccc2)c(F)c1` (configuration not stated), in assay [7], the compound was classed as inactive. Take `CC(C)(C)c1cc(C(=O)O)c(NC(=O)Nc2ccc3[nH]ncc3c2)s1`: the Potency entry in assay [9] was “inactive”. In the case of `c1ccc2c(-c3cnn4cc(-c5ccc(N6CCNCC6)cc5)cnc34)ccnc2c1`, the Potency in assay [4] is 26.4 µM (active); in [10], 20.9 µM (active). Consider `CCN(CC)C(=O)c1ccc(O)c(OC)c1`, for which, in assay [8], the Potency entry was “inactive”. Moreover, in assay [7], the result was inactive. `O=C(O)CCC1CCC(c2cc(F)ccc2F)(S(=O)(=O)c2ccc(Cl)cc2)CC1` (configuration not stated): the Potency in [2] was 11.8 µM (active); in assay [4], 3.32 µM (active). In addition, the Potency result in [3] and in assay [10] was “inactive” each time. In addition, the IC50 (viability decrease) entry in assay [5] is “inactive”. In the case of `O=c1cc(CN2CCOCC2)occ1OCCCCCSc1ccnc2cc(C(F)(F)F)ccc12`, in assay [2], the Potency is 18.7 µM (active). The Potency result in assay [10] is “inactive”. `CCOC(CN1C(=O)[C@](CC(=O)Nc2ccc(C)cc2)(NC(=O)Nc2ccc(C)cc2)c2ccccc21)OCC`: in [2], the Potency result was “inactive”. The Potency was 0.0059 µM (active) in [9] and 23.5 µM (active) in assay [3].

`COc1cc2c(cc1OC)CN(CCc1ccc(NC(=O)c3cc(OC)c(OC)cc3NC(=O)c3cnc4ccccc4c3)cc1)CC2`: the Potency in [2] was 5.9 µM (active). Same read-out and setting: the value for `Cc1nnc(C(C)C)n1C1C[C@H]2CC[C@@H](C1)N2CC[C@H](NC(=O)C1CCC(F)(F)CC1)c1ccccc1` (some centres not stated) was 26.4 µM (active); that for `CCNc1cc(NC2CCC(O)CC2)nc(Nc2ccc3c(ccn3Cc3ccccc3)c2)n1` (configuration not stated) was 23.5 µM (active). `CC(=O)CCCCn1c(=O)c2c(ncn2C)n(C)c1=O`: the Potency entry in assay [8] is “inactive”. Besides, the call in assay [7] was inactive. Consider `N[C@@]1(C(=O)O)CS(=O)(=O)[C@H]2[C@H](C(=O)O)[C@H]21`, for which the Potency in assay [2] was 18.7 µM (active). Consider `CC(=O)c1ccc(S(=O)(=O)NC(=O)NC2CCCCC2)cc1`, for which the Potency result in assay [8] was “inactive”. Also, in [7], the outcome was inactive.

As to `C=C1C(=O)OC(CCCCCCCC)C1C(=O)O` (configuration not stated), the Potency in assay [2] was 26.4 µM (active).

Take `CCN(CC)CCNC(=O)c1ccc(N)cc1`: the Potency result in assay [8] was “inactive”. In assay [7], the call was inactive. `O=C(O)c1ccc(-c2cc3cccnc3c(-c3ccc4nonc4c3)n2)cc1`: the Potency in [2] was 26.4 µM (active). Besides, the Potency result in assay [3] is “inactive”. For the same compound, the IC50 (viability decrease) result in assay [5] was “inactive”. In the case of `Cc1[nH]c(C=C2C(=O)Nc3ccc(S(=O)(=O)Cc4c(Cl)cccc4Cl)cc32)c(C)c1C(=O)N1CCC[C@H]1CN1CCCC1`, the Potency in assay [2] is 37.2 µM (active). `O=C1NCC2(CCN(CCc3ccccc3)CC2)O1`: in assay [8], the Potency result was “inactive”. In [7], the outcome was inactive. Consider `Clc1ccc(COC(Cn2ccnc2)c2ccc(Cl)cc2Cl)cc1` (configuration not stated), for which, in assay [2], the Potency was 18.7 µM (active).

On to `O=C(O)c1cc(-c2ccccc2)nc2ccccc12`, for which the Potency entry in assay [8] was “inactive”. Also, in assay [7], the outcome was inactive.

As to `Clc1ccc(CCC(Cn2ccnc2)Sc2c(Cl)cccc2Cl)cc1` (configuration not stated), in [2], the Potency entry was “inactive”.

Regarding `CN1CCN(CCOc2cc(OC3CCOCC3)c3c(Nc4c(Cl)ccc5c4OCO5)ncnc3c2)CC1`, the Potency in assay [2] is 29.6 µM (active); in assay [3], 1.87 µM (active). The Potency result in assay [9] is “inactive”. Further, the IC50 (viability decrease) in assay [5] was 20.9 µM (active). `CC=CCC(C)C(O)C1C(=O)NC(CC)C(=O)N(C)CC(=O)N(C)C(CC(C)C)C(=O)NC(C(C)C)C(=O)N(C)C(CC(C)C)C(=O)NC(C)C(=O)NC(C)C(=O)N(C)C(CC(C)C)C(=O)N(C)C(CC(C)C)C(=O)N(C)C(C(C)C)C(=O)N1C` (configuration not stated): the Potency result in assay [2] is “inactive”.

On to `O=C(O)c1c(Cl)c(Cl)c(Cl)c(Cl)c1-c1c2cc(I)c(=O)c(I)c-2oc2c(I)c(O)c(I)cc12`, for which, in assay [2], the Potency was 18.7 µM (active).

Turning to `OC[C@@H](O)[C@H](O)[C@H](O)[C@@H](O)CO`, the Potency entry in assay [8] is “inactive”. Moreover, the result in [7] was inactive.

As to `N[C@H](CSC(c1ccccc1)(c1ccccc1)c1ccccc1)C(=O)O`, in assay [2], the Potency result is “inactive”.
